Compound activity deposited in PubChem by National Center for Advancing Translational Sciences (NCATS).
Hits are enriched below; roughly 2.7% of the tested compounds scored in any of these assays.
Coupling enz – qHTS Assay for Inhibitors of Fructose-1,6-bisphosphate Aldolase from Giardia Lamblia: Coupling assay counterscreen | coupling enzyme system counterscreen, AmpLite Red fluorescence | AID 2472, 2010 | activity change, negative = inhibition, % at 58.2 µM, hits read low | 0.67% of 290,000 active; in the data active = activity change below about -30%
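Activity here indicates interference with the coupling reaction, not aldolase inhibition. Compounds at 57.5 uM final met coupling enzymes for 10 min at RT; substrate and AmpLite Red detection followed, with a 525/598 nm fluorescence read after 20 min.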
Tau fibril ThT – qHTS for Inhibitors of Tau Fibril Formation, Thioflavin T Binding; Microtubule-associated protein tau (Homo sapiens), P10636; recombinant tau K18 P301L, heparin-induced fibrillization, ThT fluorescence; Potency, µM (doses to about 57.4 µM), usual class: inhibitors; 2.1% of 270,000 active; also: nearly all actives have a fitted effect of over 55% in size
Target sequence (P10636 561-689 P618L limits assumed): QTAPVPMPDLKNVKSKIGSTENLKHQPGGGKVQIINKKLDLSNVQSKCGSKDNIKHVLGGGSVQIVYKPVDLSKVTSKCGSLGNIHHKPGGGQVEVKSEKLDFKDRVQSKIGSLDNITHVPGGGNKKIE
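Heparin-induced (20 uM) aggregation of recombinant human K18 P301L tau, 15 uM unlabeled with 0.24 uM labeled, pH 7 acetate buffer, 6 hr at 37 C with compound. Fibrils quantified by 30 uM ThT fluorescence after 1 hr ambient incubation.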
Tau fibril FP – qHTS for Inhibitors of Tau Fibril Formation, Fluorescence Polarization; Microtubule-associated protein tau (Homo sapiens), P10636; K18 P301L tau heparin fibrillization, Alexa594 FP, 6 h; Potency, µM (doses to about 57.7 µM), most hits filed as inhibitors; 0.39% of 280,000 active; AID 1468, 2008; also: nearly all actives have a fitted effect of over 55% in size
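Read-out: fluorescence polarization of Alexa 594-labeled tau (0.24 uM), 555 nm excitation, 632 nm emission. Mixtures held 15 uM unlabeled K18 P301L, compound and 20 uM heparin, pH 7 acetate buffer, incubated 6 hr at 37 C.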
Tau fluor counter – Counterscreen qHTS for Inhibitors of Tau Fibril Formation, Fluorescence Polarization. 0.93% of 280,000 active. Potency, µM (series often up to 57.7 µM). tau K18 P301L (four-repeat tau fragment) Alexa594 fluorescence, heparin fibrillization; also: nearly all actives have a fitted effect of over 55% in size
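Human K18 P301L tau (15 uM unlabeled plus 0.24 uM Alexa 594-labeled, final) in 100 mM sodium acetate pH 7 was mixed with compound and 20 uM heparin and incubated 6 hr at 37 C.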
Numbers stand for hits; n = inactive; u = inconclusive; x = no result given; ! = not active in a repeat; [ ] = remark or other dose. Unless noted, calls follow the shape of the dose curve; as a rule, active = well fitted curve in the direction sought with a large enough effect; inconclusive = small, poorly fitted or top-dose-only effect, or another doubt; inactive = no such curve, though single readings can be large; an effect the other way counts as inactive or inconclusive.

SMILES	Coupling enz	Tau fibril ThT	Tau fibril FP	Tau fluor counter
COc1ccc(NS(=O)(=O)c2cc(NC(=O)c3cccs3)ccc2N2CCCC2)cc1	n	n	u	16µM[quencher]
CC(=O)Nc1ccc(-c2csc(Nc3cc(C)ccn3)n2)cc1	n	7.1µM	n	16µM[quencher]
O=C(O)c1ccc(Nc2cc(Cl)c3nonc3c2[N+](=O)[O-])cc1	n	7.1µM	n	u
CCc1ccccc1N1C(=O)N(CC(=O)c2ccc(OC)cc2)c2ccccc2S1(=O)=O	x	u	n	u
COc1cccc2c1cc1c(=O)n(CC(=O)NCc3ccco3)nc(C)n12	x	n	n	n
CCNC(=S)/C(=C(/[O-])c1ccc([N+](=O)[O-])cc1)[n+]1ccccc1	n	u	n	n
COc1ccc(-c2nc(/C=C3\C(C)=Nc4ccccc43)c(O)o2)cc1	n	3.98µM	u	8.91µM[quencher]
Cc1ccc(NC(=O)C(OC(=O)c2ccc(F)cc2)c2ccccc2)cc1Cl (stereo not drawn)	n	n	u	u
COc1ccc(NC(=O)c2c(NC(=O)CCC(=O)O)sc3c2CCCCC3)cc1	n	u	n	n
Cc1ccc(Cl)cc1NC(=O)Cn1c(=O)c(CNc2ccccc2)cc2cc3c(cc21)OCCO3	x	u	n	u
COc1ccc2oc(-c3cccc(NC(=O)c4ccc(C#N)cc4F)c3)nc2c1	x	n	n	n
Cc1cccc(C(=O)Nc2nnc(S(=O)(=O)N(C)c3ccccc3C)s2)c1	x	u	n	u
CC(C)(C)C(=O)NCCc1nc2ccccc2n1CCCCOc1ccc(Cl)cc1	x	n	n	n
COCCNc1cc(N2CCN(C3CCCCC3)CC2)c2noc3c2c1C(=O)c1ccccc1-3	x	11µM	n	n
O=c1c(-c2ccc(Cl)cc2)nc2cnc(N3CCNCC3)nc2n1-c1ccccc1	n	x	x	x
COc1ccc(/C=C/C(=O)Nc2ccc3nc4c(c(Nc5ccccc5OC)c3c2)CCCC4)cc1	x	10µM	u	u
O=C(CN1C(=O)CCc2cc(S(=O)(=O)N3CCOCC3)ccc21)NCc1ccc(F)cc1	x	n	n	n
CCOC(=O)c1c(NC(=O)c2ccccc2C)sc2c1CCCC2	x	31.6µM	u	n
Cn1cccc1/C=C1\SC(=S)N(NC(=O)c2ccc(F)cc2)C1=O	n	3.55µM	n	u
CCOC(=O)c1ccc(NC(=O)c2cn(-c3ccccc3)nc2-c2ccc(Br)cc2)cc1	x	n	18µM	u
Cc1ccc(/C=C/C(=O)Nc2ccc(N(C)C)cc2)o1	n	8.91µM	n	n
CCN(CC)C(=N)/C(C#N)=N/Nc1ccc(C)cc1	n	u	n	n
O=C(CC1Nc2cccc3cccc(c23)NC1=O)Nc1ccccc1 (stereo not drawn)	-40	n	n	n
Cc1cc(Nc2cccc(Cl)c2)nc2ccc(NC(=O)c3ccc(F)cc3Cl)cc12	x	u	u	4.47µM[quencher]
CC1(C)Cc2ccccc2C(/C(=N\Nc2cccc(Cl)c2)C(N)=O)=N1	n	14µM	n	u
SMILES	Coupling enz	Tau fibril ThT	Tau fibril FP	Tau fluor counter
Cc1cc(C(=O)N/N=C/c2cc(Br)cc([N+](=O)[O-])c2O)c2ccccc2n1	n	7.94µM	u	u
O=C(Nc1nc2c(F)cc(F)cc2s1)c1ccc(S(=O)(=O)N2CCc3ccccc32)cc1	x	n	14.1µM	n
CCN1C(=NCCc2c[nH]c3ccccc23)N[C@@H](c2ccccc2)C(C(=O)OC)=C1C	n	x	x	x
O=[N+]([O-])c1cc(-c2ccc(C(=S)N3CCOCC3)o2)ccc1Cl	-32	14µM	u	u
Cc1ccccc1/C=C1\SC(=S)N(/N=C/c2cc([N+](=O)[O-])ccc2O)C1=O	n	25.1µM	n	u
Cc1cc2c(cc3c(SCC(=O)Nc4ccc(Cl)cc4F)nncn32)o1	x	n	n	n
CC(=O)c1sc2nc(-c3cccs3)ccc2c1N	n	16µM	n	u
CC(C)OC(=O)CSc1nc2ccccc2s1	n	n	n	n
Cc1nc(-n2nc(C)c(Cc3ccc(Cl)cc3)c2C)sc1C(=O)N1CCC(C)CC1	x	n	n	n
O=C(CSc1nnc(NC(=O)C2CCC2)s1)Nc1ccc(N2CCOCC2)cc1	n	6.31µM	n	n
COc1ccc(-c2noc(-c3ccc(NC4CCCC4)c([N+](=O)[O-])c3)n2)cc1OC	x	n	n	n
COC(=O)C1(C(=O)OC)C[C@@H]2CON=C2[C@H]1c1ccccc1	n	n	u	n
COc1ccc(C)cc1-n1c(C)cc(C=O)c1C	n	n	n	n
O=C1/C(=C/c2cccs2)N=C(c2cccs2)N1Nc1ccccc1	n	7.1µM	n	u
COc1cccc(-c2nc(SCC(=O)Nc3ccc4c(c3)OCCO4)c(-c3ccccc3)[nH]2)c1	x	u	n	5.62µM[quencher]
CCOC(=O)c1nn(-c2ccc(F)cc2)c(=O)c(C#N)c1C	n	x	x	x
COC(=O)[C@@H]1OC(c2ccccc2)O[C@H]1C(=O)OC	n	x	x	x
O=C1CCCC(=NCc2ccco2)C1	n	n	n	n
CC(C)c1ccc(NC(=O)c2snc3ccc(Cl)cc23)cc1	n	u	22.4µM	u
C/C=C\C=C/C(=O)Nc1cccc(C2=NOC3(C2)C[C@@H](C(N)=O)N(C(=O)/C=C/C=C\C)C3)c1 (stereo partly drawn)	n	25µM	u	n
CCc1ccc(-n2c(=O)c3c4c(sc3n(CC(=O)N3CCCCC3CC)c2=O)CCC4)cc1 (stereo not drawn)	x	n	n	n
COc1cccc2c1C(=O)c1c(O)c3c(c(O)c1C2=O)C[C@@](O)(C(C)=O)C[C@@H]3O[C@H]1C[C@H](N)[C@H](O)[C@H](C)O1	-51.8!	3.98µM	25.1µM	n
COc1cc(/C=C/c2ccc3cccc(OC)c3n2)c(O)c([N+](=O)[O-])c1	n	1µM	n	u
Cc1cc(O)c(C=O)c(O)c1C(=O)O	n	u	n	n
CCCCN(Cc1ccco1)C(=O)c1cc2c(s1)-c1c(C)cccc1OC2	x	u	n	n
SMILES	Coupling enz	Tau fibril ThT	Tau fibril FP	Tau fluor counter
COc1ccc(-c2cn[nH]c2-c2ccc(O)cc2O)cc1	n	x	x	x
Cc1[nH]n(-c2ccccc2)c(=O)c1C(c1ccccc1[N+](=O)[O-])C(C#N)C#N (stereo not drawn)	n	x	x	x
c1cc2cn[nH]c2cc1NC1CCCCCC1	-67	28µM	u	u
O=C(CCCn1c(=O)c2cccn2c2cccnc21)Nc1ccccc1C(F)(F)F	x	n	n	n
COc1ccccc1C(=O)Nc1nc2nc(C)c(Cc3ccccc3)c(=O)n2[nH]1	x	u	n	n
COc1ccc(C(=O)/C=C/c2ccccc2)c(OC)c1	n	u	n	n
COc1cccc(NC(=O)N(CCC(C)C)C2CCN(C(C)C)CC2)c1	x	n	n	n
O=C1N=c2ccccc2=C1c1c(O)n(-c2cccc(F)c2)[nH]c1=O	n	14µM	u	n
